Of roughly 7,900 targets only a part is listed; those with a hit were picked by preference. About 0.6% of all pairs of compound and target were hits. Values without a mark were called inactive.

UniProt Q13356, sequence (Q13356 whole entry, looked up): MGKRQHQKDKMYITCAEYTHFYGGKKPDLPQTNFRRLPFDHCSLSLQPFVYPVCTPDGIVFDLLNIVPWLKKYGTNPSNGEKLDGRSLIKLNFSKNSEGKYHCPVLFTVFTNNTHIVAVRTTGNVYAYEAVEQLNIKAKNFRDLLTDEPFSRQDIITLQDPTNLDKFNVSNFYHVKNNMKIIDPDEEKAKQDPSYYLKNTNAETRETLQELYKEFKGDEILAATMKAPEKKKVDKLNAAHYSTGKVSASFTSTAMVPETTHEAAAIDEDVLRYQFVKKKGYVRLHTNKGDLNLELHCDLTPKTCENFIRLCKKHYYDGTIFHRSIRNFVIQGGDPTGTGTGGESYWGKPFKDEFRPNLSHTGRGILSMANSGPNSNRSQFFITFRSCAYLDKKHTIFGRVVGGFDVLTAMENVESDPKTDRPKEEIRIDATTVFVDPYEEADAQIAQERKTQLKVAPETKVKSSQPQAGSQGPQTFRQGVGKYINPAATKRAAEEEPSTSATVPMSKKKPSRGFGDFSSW
UniProt Q9H814, sequence (Q9H814 whole entry, looked up): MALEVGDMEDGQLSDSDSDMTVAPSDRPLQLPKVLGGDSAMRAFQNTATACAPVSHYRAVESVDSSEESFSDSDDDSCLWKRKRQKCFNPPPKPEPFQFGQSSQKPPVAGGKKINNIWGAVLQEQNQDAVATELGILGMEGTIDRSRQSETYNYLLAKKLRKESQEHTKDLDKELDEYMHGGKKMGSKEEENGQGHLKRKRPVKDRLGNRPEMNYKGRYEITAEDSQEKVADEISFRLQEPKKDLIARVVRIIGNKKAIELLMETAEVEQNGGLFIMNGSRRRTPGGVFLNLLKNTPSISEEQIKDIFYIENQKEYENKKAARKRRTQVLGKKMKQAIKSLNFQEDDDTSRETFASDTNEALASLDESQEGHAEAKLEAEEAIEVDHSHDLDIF
UniProt P13861, sequence (P13861 whole entry, looked up): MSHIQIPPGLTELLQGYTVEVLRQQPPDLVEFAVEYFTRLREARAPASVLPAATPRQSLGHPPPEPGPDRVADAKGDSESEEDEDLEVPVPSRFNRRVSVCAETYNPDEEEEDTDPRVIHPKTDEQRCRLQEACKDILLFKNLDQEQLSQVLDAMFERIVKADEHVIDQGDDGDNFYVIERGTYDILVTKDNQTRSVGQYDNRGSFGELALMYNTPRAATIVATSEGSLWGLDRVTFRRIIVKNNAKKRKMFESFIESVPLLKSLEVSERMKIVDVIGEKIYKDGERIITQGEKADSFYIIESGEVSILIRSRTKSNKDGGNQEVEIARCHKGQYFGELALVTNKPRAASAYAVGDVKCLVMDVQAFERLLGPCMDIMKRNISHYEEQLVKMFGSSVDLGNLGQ
UniProt Q9Y5Y5, sequence (Q9Y5Y5 whole entry, looked up): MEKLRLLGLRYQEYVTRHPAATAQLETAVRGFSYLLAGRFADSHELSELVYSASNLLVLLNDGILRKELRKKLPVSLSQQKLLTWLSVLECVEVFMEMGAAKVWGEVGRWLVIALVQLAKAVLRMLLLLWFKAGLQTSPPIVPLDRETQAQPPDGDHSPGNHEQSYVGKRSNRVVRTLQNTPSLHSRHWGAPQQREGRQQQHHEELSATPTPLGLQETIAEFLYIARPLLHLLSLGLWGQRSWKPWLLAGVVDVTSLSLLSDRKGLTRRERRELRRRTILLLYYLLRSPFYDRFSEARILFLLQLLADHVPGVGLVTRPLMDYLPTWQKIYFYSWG
UniProt P27986, sequence (P27986 whole entry, looked up): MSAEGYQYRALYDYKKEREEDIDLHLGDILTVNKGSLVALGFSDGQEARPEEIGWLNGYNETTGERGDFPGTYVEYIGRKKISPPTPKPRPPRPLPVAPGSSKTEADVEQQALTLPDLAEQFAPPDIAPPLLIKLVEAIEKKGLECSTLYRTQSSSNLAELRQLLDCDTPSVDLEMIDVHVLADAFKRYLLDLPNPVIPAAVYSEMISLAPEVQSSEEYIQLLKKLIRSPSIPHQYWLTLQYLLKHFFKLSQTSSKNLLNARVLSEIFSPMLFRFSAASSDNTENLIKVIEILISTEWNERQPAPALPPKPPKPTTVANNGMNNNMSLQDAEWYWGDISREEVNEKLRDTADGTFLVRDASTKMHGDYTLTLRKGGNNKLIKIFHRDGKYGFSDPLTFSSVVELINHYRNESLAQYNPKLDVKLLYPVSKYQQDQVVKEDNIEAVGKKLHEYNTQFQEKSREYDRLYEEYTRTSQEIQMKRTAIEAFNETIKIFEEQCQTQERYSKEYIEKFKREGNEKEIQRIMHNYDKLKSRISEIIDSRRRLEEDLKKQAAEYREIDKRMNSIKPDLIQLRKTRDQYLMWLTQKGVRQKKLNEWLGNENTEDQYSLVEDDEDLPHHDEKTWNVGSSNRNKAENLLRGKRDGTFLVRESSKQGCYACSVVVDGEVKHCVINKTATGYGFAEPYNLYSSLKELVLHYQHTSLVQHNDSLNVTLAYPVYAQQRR
UniProt P19174, sequence (P19174 whole entry, looked up): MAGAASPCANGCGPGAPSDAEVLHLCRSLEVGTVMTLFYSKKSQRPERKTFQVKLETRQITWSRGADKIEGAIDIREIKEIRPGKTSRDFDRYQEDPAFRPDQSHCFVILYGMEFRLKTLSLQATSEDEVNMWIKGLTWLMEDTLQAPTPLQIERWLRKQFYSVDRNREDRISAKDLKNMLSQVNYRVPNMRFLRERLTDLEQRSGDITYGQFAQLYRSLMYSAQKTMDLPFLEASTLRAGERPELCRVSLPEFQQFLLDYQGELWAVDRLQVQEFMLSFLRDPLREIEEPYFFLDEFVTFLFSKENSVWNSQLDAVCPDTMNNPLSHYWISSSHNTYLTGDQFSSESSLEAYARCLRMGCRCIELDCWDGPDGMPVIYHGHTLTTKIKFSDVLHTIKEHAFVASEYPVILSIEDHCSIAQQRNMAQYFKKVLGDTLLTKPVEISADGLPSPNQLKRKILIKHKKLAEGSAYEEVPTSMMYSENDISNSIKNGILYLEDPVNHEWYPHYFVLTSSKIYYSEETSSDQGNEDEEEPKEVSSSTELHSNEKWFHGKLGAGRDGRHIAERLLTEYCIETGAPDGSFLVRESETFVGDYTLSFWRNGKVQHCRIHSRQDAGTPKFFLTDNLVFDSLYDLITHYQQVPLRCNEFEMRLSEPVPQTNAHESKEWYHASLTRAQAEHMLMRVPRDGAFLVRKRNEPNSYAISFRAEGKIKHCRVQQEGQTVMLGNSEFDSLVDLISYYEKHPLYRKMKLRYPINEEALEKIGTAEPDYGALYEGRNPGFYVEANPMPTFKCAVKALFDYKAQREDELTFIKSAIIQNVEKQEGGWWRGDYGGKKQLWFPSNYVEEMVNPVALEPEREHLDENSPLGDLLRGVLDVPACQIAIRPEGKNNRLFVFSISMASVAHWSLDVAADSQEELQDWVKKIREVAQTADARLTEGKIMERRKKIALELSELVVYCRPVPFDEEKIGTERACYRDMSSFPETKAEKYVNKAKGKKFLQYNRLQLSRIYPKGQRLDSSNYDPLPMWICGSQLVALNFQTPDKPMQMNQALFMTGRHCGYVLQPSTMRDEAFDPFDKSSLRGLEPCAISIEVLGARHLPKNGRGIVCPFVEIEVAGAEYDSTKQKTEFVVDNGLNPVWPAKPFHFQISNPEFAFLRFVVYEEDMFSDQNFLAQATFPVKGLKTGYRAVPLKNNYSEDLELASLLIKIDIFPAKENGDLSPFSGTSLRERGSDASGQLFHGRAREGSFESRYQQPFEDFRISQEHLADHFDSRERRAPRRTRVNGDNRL
UniProt Q8WXF1, sequence (Q8WXF1 whole entry, looked up): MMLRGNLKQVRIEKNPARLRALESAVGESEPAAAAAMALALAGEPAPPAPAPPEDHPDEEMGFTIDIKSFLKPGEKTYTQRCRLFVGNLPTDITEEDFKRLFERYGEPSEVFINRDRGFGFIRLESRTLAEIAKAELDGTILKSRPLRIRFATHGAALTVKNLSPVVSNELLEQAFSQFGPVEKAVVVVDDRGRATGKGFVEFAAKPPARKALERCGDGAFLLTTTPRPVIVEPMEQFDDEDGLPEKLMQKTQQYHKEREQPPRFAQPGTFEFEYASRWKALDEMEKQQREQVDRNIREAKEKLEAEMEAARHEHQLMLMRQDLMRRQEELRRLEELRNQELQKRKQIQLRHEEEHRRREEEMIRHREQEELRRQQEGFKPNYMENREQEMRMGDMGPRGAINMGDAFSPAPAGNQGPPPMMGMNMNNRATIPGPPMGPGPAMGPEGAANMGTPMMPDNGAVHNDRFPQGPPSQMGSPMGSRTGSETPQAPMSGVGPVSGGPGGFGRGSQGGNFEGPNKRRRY
UniProt Q9UG56, sequence (Q9UG56 whole entry, looked up): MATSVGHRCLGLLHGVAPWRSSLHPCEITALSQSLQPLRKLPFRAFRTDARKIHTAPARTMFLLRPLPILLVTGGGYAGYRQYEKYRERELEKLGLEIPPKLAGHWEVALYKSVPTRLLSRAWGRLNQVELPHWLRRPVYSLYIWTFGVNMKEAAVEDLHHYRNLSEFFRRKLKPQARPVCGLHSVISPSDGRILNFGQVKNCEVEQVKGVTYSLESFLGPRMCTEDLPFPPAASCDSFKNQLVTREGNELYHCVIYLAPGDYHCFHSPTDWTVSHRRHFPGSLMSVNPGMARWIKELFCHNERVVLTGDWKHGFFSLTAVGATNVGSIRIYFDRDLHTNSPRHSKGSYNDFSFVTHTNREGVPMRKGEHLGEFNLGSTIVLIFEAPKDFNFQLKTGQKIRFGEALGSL
UniProt Q6EEV4, sequence (Q6EEV4 whole entry, looked up): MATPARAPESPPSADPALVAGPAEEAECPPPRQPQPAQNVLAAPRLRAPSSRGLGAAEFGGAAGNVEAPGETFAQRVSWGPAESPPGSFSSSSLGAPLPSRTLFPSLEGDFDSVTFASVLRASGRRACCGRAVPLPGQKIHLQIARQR
UniProt Q9Y244, sequence (Q9Y244 whole entry, looked up): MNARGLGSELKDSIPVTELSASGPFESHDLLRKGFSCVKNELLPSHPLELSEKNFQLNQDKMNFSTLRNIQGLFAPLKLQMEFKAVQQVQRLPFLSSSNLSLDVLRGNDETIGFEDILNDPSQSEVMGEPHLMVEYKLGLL

Compound in the test: c1cn2cc(-c3ccc4cn[nH]c4c3)nc(Nc3ccc(N4CCOCC4)cc3)c2n1 [entospletinib]
As to the kind of experiment: log2 fold change, soluble protein after heating vs DMSO (PISA); higher = thermal stabilisation; K562 cells, 10 uM, 30 min; active = over 0.2 and 3.5 SD of the protein, either way, in both replicates (recomputed). A digest of the protocol:
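Thermal stability values are relative to control samples and come from duplicates. They are expressed as log2 fold changes. For measurement, K562 cells (2×10^6 cells/mL) received 10 μM compound for 30 min, and aliquots were heated for 3 min over 48°C-58°C, pooled, and extracted at 4°C in PBS with 0.5% NP-40. Soluble protein, the supernatant after 21,000xg for 90 min, was quantified by TMTpro 16plex LC-MS/MS with equalised channel sums.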
For PISD (UniProt Q9UG56), the log2 fold change is -0.009.

With PHAX (UniProt Q9H814), the log2 fold change was -0.005.

In the case of PRPF31 (UniProt Q8WWY3), the log2 fold change was 0.025.

For PPP2R5A (UniProt Q15172), the log2 fold change is 0.001.

Consider POMP (UniProt Q9Y244), for which the log2 fold change is -0.015.

As for POLR2M (UniProt Q6EEV4), the log2 fold change is 0.056.

With POLR2A (UniProt P24928), the log2 fold change was 0.162.

On to PRKAR2A (UniProt P13861), for which the log2 fold change is 0.088.

As to POLR2C (UniProt P19387), the log2 fold change was 0.138.

As to PSPC1 (UniProt Q8WXF1), the log2 fold change is 0.034.

As to PEX16 isoform 2 (UniProt Q9Y5Y5), the log2 fold change is -0.081.

Take PLCG1 isoform 2 (UniProt P19174): the log2 fold change was 0.021.

Regarding PPIL2 (UniProt Q13356), the log2 fold change is -0.027.

On to PIK3R1 (UniProt P27986), for which the log2 fold change was -0.045.

Source of the values: the supplement of paper PMC10849652.
